# Hits are enriched below; roughly 4.1% of the tested compounds scored in any of these assays.
# Mdm2-MdmX inh = inhibitors of human Mdm2-MdmX association, primary screen, cell-based, luminescence, split luciferase, SaOS-2, uHTS; Protein Mdm4 (Homo sapiens) + E3 ubiquitin-protein ligase Mdm2 (Homo sapiens), …; SaOS-2 split-luciferase Mdm2/MdmX complementation; inhibition, % at 8 µM; 330,000 tested, 3% active;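 active = inhibition of at least 50% at 8 µM in the primary screen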
# Target sequence (O15151 whole entry, looked up): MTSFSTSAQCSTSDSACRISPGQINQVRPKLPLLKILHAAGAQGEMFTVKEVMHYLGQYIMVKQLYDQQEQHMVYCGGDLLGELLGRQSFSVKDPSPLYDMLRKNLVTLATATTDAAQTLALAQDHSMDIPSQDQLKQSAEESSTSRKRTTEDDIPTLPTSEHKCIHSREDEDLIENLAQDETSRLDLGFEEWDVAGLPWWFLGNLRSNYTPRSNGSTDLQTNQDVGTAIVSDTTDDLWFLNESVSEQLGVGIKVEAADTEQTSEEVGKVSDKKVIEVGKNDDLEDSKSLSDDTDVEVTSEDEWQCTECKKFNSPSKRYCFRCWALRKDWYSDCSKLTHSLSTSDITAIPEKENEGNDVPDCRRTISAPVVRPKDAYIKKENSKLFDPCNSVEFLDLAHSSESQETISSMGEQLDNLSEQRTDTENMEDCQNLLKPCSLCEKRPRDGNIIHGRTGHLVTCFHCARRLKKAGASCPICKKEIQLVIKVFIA
# Target sequence (Q00987 whole entry, looked up): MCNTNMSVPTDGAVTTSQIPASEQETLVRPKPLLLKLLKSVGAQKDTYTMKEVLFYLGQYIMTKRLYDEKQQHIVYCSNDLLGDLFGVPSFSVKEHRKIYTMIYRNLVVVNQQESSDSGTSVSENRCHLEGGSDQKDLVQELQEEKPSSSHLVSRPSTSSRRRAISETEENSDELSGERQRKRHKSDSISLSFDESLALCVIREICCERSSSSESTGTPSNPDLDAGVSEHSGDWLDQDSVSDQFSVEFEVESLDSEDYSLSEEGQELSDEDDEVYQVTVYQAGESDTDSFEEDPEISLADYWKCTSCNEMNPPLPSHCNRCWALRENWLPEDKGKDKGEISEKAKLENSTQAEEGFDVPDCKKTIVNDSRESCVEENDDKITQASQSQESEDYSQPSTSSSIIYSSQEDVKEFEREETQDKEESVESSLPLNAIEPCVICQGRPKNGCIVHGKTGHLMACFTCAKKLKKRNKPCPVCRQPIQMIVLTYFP
# Beta apoptosis = inhibitors of cytokine-induced beta cell apoptosis, primary screen, luminescence; INS-1E cytokine-induced death, ATP luminescence, 48 h; percent of positive-control rescue, neutral wells zero; protection from apoptosis, % (test concentration not listed); 300,000 tested, 0.8% active; AID 435005, 2010;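 active = Every replicate reaches about 75%, or at least half do and their mean reaches it too, limit read from the data; inconclusive = At least half of replicates reach the limit but their mean does not; inactive = Under half of replicates reach the limit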;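 note: 0% = cytokine-treated negative control wells and 100% = positive control rescue; higher means more ATP so stronger rescue from cytokine killing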
# aSyn 5UTR inh = MLPCN primary screen, SNCA 5' untranslated region | alpha-synuclein 5'UTR reporter, inhibitor activity | inhibition, % (tested at 7.5 µM) | 300,000 tested, 0.82% active; in the data active = inhibition above about 60%; inconclusive = no clear call, values can overlap the other calls;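 note: H4 neuroglioblastoma cells stably carrying SNCA 5'UTR luciferase fusion; 0% = DMSO wells and 100% = positive control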
# Bfl-1 A1 inh = caspase 3/7 activation in MEF A1-2A-BIM cells, primary screen, A1 inhibitor project, cell-based, luminescence, HTS; Caspase-Glo 3/7 luminescence, 3 h; percent of clofoctol response, vehicle zero; caspase activation, % (test concentration not listed); 330,000 tested, 0.066% active; AID 2462, 2010;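 active = over half of replicate activation scores above 10%, or exactly half above 10 with the replicate mean above 10; inconclusive = replicate mean below 10 yet half the replicates above 10; inactive = over half of replicates below 10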
# CSC inhib = cancer stem cell viability inhibitors, primary screen, luminescence; inhibition, % at 7.5 µM; 300,000 tested, 1.1% active; cancer stem cell-like cells viability; in the data active = inhibition above about 75%; inconclusive = no clear call, values can overlap the other calls; tested in HMLE shEcad cells
# Mdm2 MdmX conf = Mdm2-MdmX complex disruptors, retested hits, confirmation, luminescence, single concentration; shares compounds with Mdm2-MdmX inh; Mdm2-MdmX binding, luminescent assay; inhibition, % at 8 µM; 10,000 tested, 55% active; AID 489028, 2010; in the data active = inhibition above about 40%
# Full FLuc ctr = full-length luciferase signal inhibition, confirmation, counter-screen for Mdm2/MdmX interaction inhibitor project, cell-based, single concentration, SaOS-2; shares compounds with Mdm2-MdmX inh; SaOS-2 full-length luciferase counterscreen, luminescence; inhibition, % at 8 µM; 6,200 tested, 77% active; AID 504607, 2011;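 active = mean inhibition at 8 µM reaching about 37%, which flags the compound as non-specific, limit read from the data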;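 note: p53-null SaOS-2 cells with luciferase driven by a doxycycline-inducible promoter; compound on cells about two nights before reading with doxycycline added after day one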
# * = called active by the depositor; ? = inconclusive; nt = no result shown.
SMILES,Mdm2-MdmX inh,Beta apoptosis,aSyn 5UTR inh,Bfl-1 A1 inh,CSC inhib,Mdm2 MdmX conf,Full FLuc ctr
Cc1cc2cc(C#N)c(SCC(=O)Nc3nonc3C)nc2cc1C,69*,1,-92,-1,nt,29,nt
N/C(CCS(=O)(=O)c1ccc(Cl)cc1)=N\OC(=O)c1ccccc1Cl,92*,nt,-4,3,-7,87*,50*
CCCN1CCN(C(=O)C2CCN(S(=O)(=O)c3c(C)noc3/C=C/c3ccc(C)cc3)CC2)CC1,58*,12,2,1,-17,15,nt
O=C1NCCSC1c1ccccc1 (stereo not drawn),24,nt,-5,0,-6,nt,nt
COc1cc(-c2cc3nc4ccccc4n3c(N)c2C#N)cc(OC)c1OC,77*,3,?,0,26,64*,93*
COc1ccc(-n2nc3c(N4CCC(C(=O)NC5CCCCC5)CC4)nnc(C)c3c2C)cc1,97*,12,36,-1,5,22,76*
CCCCC1(CO)C(=O)N(c2ccccc2)N(c2ccccc2)C1=O,7,-5,4,0,-15,nt,nt
COc1cccc(C(=O)Oc2ccc3ccc(O)cc3c2)c1,0,1,-26,0,-2,nt,nt
CCCCN(CC)CCNC(=O)c1cc2c(=O)n(CC)c3ccccc3c2s1,73*,5,-274,1,-2,52*,66*
CCn1cc([N+](=O)[O-])c(C(=O)N2N=C(c3ccc(Cl)c(Cl)c3)CC2c2ccccc2O)n1 (stereo not drawn),71*,2,-6,0,-2,42*,71*
C=C1C(O)[C@@H]2O[C@]3(CC[C@H](/C=C/C(C)[C@@H]4CC(C)=CC5(O[C@H](C[C@@](C)(O)CO)CCC5O)O4)O3)CC[C@H]2O[C@@H]1C(O)CC(C)[C@H]1OC2(CCCCO2)CCC1C (stereo partly drawn),88*,76*,nt,?,nt,90*,33
Cc1cccc2c1-c1sc(C(=O)Nc3ccccc3N3CCN(C)CC3)cc1CO2,65*,4,-40,0,102*,38,68*
COc1cc(OC)cc(-c2sc3ccc(OC)cc3c2C#CC(C)(C)O)c1,-15,-9,nt,0,-6,nt,nt
COc1cc(/C=N\NC(=O)CNC(=O)C2COc3ccccc3O2)ccc1O (stereo not drawn),-2,3,9,1,12,nt,nt
O=c1[nH]c(=O)n(Cc2ccco2)c2c1C(C(F)(F)F)(C(F)(F)F)N=C(c1ccc(F)cc1)N2,65*,102*,-10,0,31,84*,58*
CCN1C(=O)[C@H]2[C@@H](c3ccc(-c4cccc(Cl)c4)c(OC)c3)N3CCCC[C@@]3(C(=O)OC)[C@H]2C1=O,59*,12,nt,0,nt,28,nt
CCN1CCN(CCCNC(=O)c2ccc3c(Cl)c4c(nc3c2)CCCC4)CC1,73*,14,-35,0,-3,46*,43*
COc1cc(OC)c(NS(=O)(=O)c2cc3[nH]c(=O)c(=O)[nH]c3cc2C)cc1Cl,-4,-2,-8,0,-7,nt,nt
Cc1nc2cc(N3CCN(C)CC3)c(NC(=O)Cc3ccccc3)cc2c(=O)n1Cc1ccccc1,-9,-3,-15,-1,0,nt,nt
O=C(CSc1ccc(-c2ccccn2)nn1)Nc1ccc(F)c(F)c1,67*,2,5,0,4,43*,55*
COc1nc(N/N=C/c2ccc(-c3ccccc3[N+](=O)[O-])o2)nc(N2CCOCC2)n1,-30,4,-105,0,-13,nt,nt
Cc1ccc2c(c1)C(=O)N1[C@H]3c4ccccc4OC[C@@H]3[C@H](c3ccccc3)[C@]1(C)C(=O)N2,13,-2,nt,0,14,nt,nt
COc1cc(/C=N/NC(N)=O)ccc1OCC(=O)Nc1cc(C)c(C)cc1Br,81*,0,-21,0,7,50*,106*
COc1ccc(/C=N/n2c(C)nc3ccccc3c2=O)cc1,4,-5,-25,0,-6,nt,nt
Cc1ccc(-n2ncc(C(=O)Nc3cc(Cl)ccc3Cl)c2C2CCNCC2)cc1,37,-7,-20,1,17,nt,nt
SMILES,Mdm2-MdmX inh,Beta apoptosis,aSyn 5UTR inh,Bfl-1 A1 inh,CSC inhib,Mdm2 MdmX conf,Full FLuc ctr
O=C(/C=C/C(=O)NCc1cccs1)NCc1cccs1,62*,0,-10,1,-9,4,nt
FC(F)(F)c1ccccc1NC(=S)Nn1cnnc1,22,2,nt,1,7,nt,nt
CCN(CC)c1ncnc2ccc(Br)cc12,58*,-4,15,0,-12,52*,38*
CC[C@]12c3[nH]c4ccccc4c3CCN1C(=O)C(CC(=O)NCCCN(C)C)C[C@@H]2C(=O)N1CCN(C(=O)C2CC2)CC1 (stereo partly drawn),-30,-2,nt,0,-1,nt,nt
OC(c1cc(C(F)(F)F)nc2c(Cl)cc(Cl)cc12)C1CCCCN1 (stereo not drawn),68*,36,7,2,41,42*,48*
CC(=O)c1ccc(Nc2cc(C)nc3ccc(C)cc23)cc1,51*,26,-11,1,nt,37,90*
COc1cccc(N(C(=O)CNC(=O)c2ccco2)C(C(=O)NC2CCCC2)c2cccnc2)c1 (stereo not drawn),-13,-1,13,0,-13,nt,nt
CCN(c1ccccc1)S(=O)(=O)c1ccc(Cl)c(NC(=O)c2ccc(=O)[nH]n2)c1,53*,-1,nt,0,nt,-3,nt
O=C(CNC(=O)c1ccc2c(c1)OCO2)N/N=C/c1cccc([N+](=O)[O-])c1,-16,-8,-8,0,0,nt,nt
Cc1c(-c2ccn[nH]2)cc(NC(=O)c2ccc(Cl)cc2)c(=O)n1N,-3,0,8,0,10,nt,nt
Cc1ccc(S(=O)(=O)NCCC(=O)N2CCC(Cc3ccccc3)CC2)cc1,2,-4,19,1,4,nt,nt
Cc1ccc2nccc(C(=O)N3CCCC(Nc4ccc(F)cc4)C3)c2c1 (stereo not drawn),-7,-1,10,1,9,nt,nt
CCN(CC)C(=O)c1sc(NC(=O)C(Sc2ccccc2)c2ccccc2)c(C(=O)OC(C)C)c1C (stereo not drawn),58*,3,14,0,18,1,nt
COc1cc(OC)cc(-c2sc3ccc(OC)cc3c2-c2ccc(OCCN3CCOCC3)cc2)c1,43,nt,nt,nt,nt,nt,nt
O=C(NCc1cc([N+](=O)[O-])ccc1O)c1cccnc1Sc1ccccc1Cl,18,4,2,0,-2,nt,nt

# High-throughput results deposited in PubChem by several laboratories.
